# From PubChem BioAssay (NCATS)
# Results filed as inconclusive are left out. A call without a number means that no potency is given here. Values without a mark were called inactive. Calls of active or inactive are those of the source. Calls follow the shape of the dose curve; as a rule, active = well fitted cell-killing curve with a large enough effect; inconclusive = small, poorly fitted or top-dose-only effect, or effect the other way; inactive = no such curve, though single readings can be large or run the other way.
# Assays:
# [1] = Quantitative High-Throughput drug screen in 47 multiple myeloma cell lines against the NCATS MIPE library collection: KMS28PE_JCRB cell viability assay (AID 1918983); also: nearly all actives have a fitted effect of over 35% in size
# In short: (§1)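 500 cells/well; MIPE 4.0 drugs pin-transferred; 48 h, 37C, 5% CO2. CellTiter-Glo, 5 min RT, luminescence. Controls: DMSO 100%, media 0%.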
# [2] = Quantitative High-Throughput drug screen in 47 multiple myeloma cell lines against the NCATS MIPE library collection: OPM1_PLB cell viability assay (AID 1918989); also: nearly all actives have a fitted effect of over 40% in size
# In short: as §1
# [3] = Quantitative High-Throughput drug screen in 47 multiple myeloma cell lines against the NCATS MIPE library collection: SKMM1_PLB cell viability assay (AID 1919863); settings: SKMM1 myeloma viability, CellTiter-Glo ATP, 48 h; viability: stronger effect = lower value; also: nearly all actives have a fitted effect of over 35% in size
# In short: as §1
# [4] = Quantitative High-Throughput drug screen in 47 multiple myeloma cell lines against the NCATS MIPE library collection: U266_ATCC cell viability assay (AID 1919864); also: nearly all actives have a fitted effect of over 35% in size
# In short: as §1
# [5] = Quantitative High-Throughput drug screen in 47 multiple myeloma cell lines against the NCATS MIPE library collection: VP6_DJ cell viability assay (AID 1919867); also: nearly all actives have a fitted effect of over 40% in size
# In short: as §1
# [6] = Quantitative High-Throughput drug screen in 47 multiple myeloma cell lines against the NCATS MIPE library collection: PE2_PLB cell viability assay (AID 1919869); also: nearly all actives have a fitted effect of over 35% in size
# In short: as §1
# [7] = Quantitative High-Throughput drug screen in 47 multiple myeloma cell lines against the NCATS MIPE library collection: PCM6_Riken cell viability assay (AID 1919870); also: nearly all actives have a fitted effect of over 30% in size
# In short: as §1
# [8] = Quantitative High-Throughput drug screen in 47 multiple myeloma cell lines against the NCATS MIPE library collection: RPMI8226_ATCC cell viability assay (AID 1919871); also: nearly all actives have a fitted effect of over 30% in size
# In short: as §1
# [9] = Quantitative High-Throughput drug screen in 47 multiple myeloma cell lines against the NCATS MIPE library collection: OPM2_DSMZ cell viability assay (AID 1919872); also: nearly all actives have a fitted effect of over 30% in size
# In short: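 Myeloma cells (500 per well) were exposed to MIPE 4.0 compounds by pin transfer and incubated 48 hours at 37C, 5% CO2. Viability was read as ATP by CellTiter-Glo luminescence, normalised to DMSO (100%) and media-only (0%) wells.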
# [10] = Quantitative High-Throughput drug screen in 47 multiple myeloma cell lines against the NCATS MIPE library collection: KMS11_JCRBsus cell viability assay (AID 1919873); also: nearly all actives have a fitted effect of over 50% in size
# In short: as §1
# [11] = Quantitative High-Throughput drug screen in 47 multiple myeloma cell lines against the NCATS MIPE library collection: KMS28BM_JCRB cell viability assay (AID 1919874); also: nearly all actives have a fitted effect of over 35% in size
# In short: as §1
# [12] = Quantitative High-Throughput drug screen in 47 multiple myeloma cell lines against the NCATS MIPE library collection: XG6_PLB cell viability assay (AID 1919865); also: nearly all actives have a fitted effect of over 40% in size
# In short: as §1
# [13] = Quantitative High-Throughput drug screen in 47 multiple myeloma cell lines against the NCATS MIPE library collection: OCIMY5_PLB cell viability assay (AID 1918988); also: nearly all actives have a fitted effect of over 65% in size
# In short: as §1
# [14] = Quantitative High-Throughput drug screen in 47 multiple myeloma cell lines against the NCATS MIPE library collection: XG1_PLB cell viability assay (AID 1919866); also: nearly all actives have a fitted effect of over 35% in size
# In short: as §1
# [15] = Quantitative High-Throughput drug screen in 47 multiple myeloma cell lines against the NCATS MIPE library collection: UTMC2_PLB cell viability assay (AID 1919868); settings: CellTiter-Glo ATP luminescence, 48 h; viability (% of DMSO control): at 45.8 µM (top of the series); also: nearly all actives have a fitted effect of over 55% in size
# In short: as §1
# [16] = Quantitative High-Throughput drug screen in 47 multiple myeloma cell lines against the NCATS MIPE library collection: OCIMY7_PLB cell viability assay (AID 1918987); settings: OCI-MY7 myeloma viability, CellTiter-Glo ATP, 48 h; viability (% of DMSO): at 45.8 µM (top of the series); also: nearly all actives have a fitted effect of over 65% in size
# In short: as §1
# [17] = Quantitative High-Throughput drug screen in 47 multiple myeloma cell lines against the NCATS MIPE library collection: L363_DSMZ cell viability assay (AID 1918984); also: nearly all actives have a fitted effect of over 40% in size
# In short: as §1
# [18] = Quantitative High-Throughput drug screen in 47 multiple myeloma cell lines against the NCATS MIPE library collection: KMS34_JCRB cell viability assay (AID 1918985); also: nearly all actives have a fitted effect of over 40% in size
# In short: as §1
# Potency is read from the fitted curve at half-maximal effect.
Structure (SMILES),Potency [1],Potency [2],viability [3] [%],Potency [4],Potency [5],Potency [6],Potency [7],Potency [8],Potency [9],Potency [10],Potency [11],Potency [12],Potency [13],Potency [14],Potency [15],Potency [16],Potency [3],Potency [17],Potency [18]
O=C(O)CCCCCC(=O)NN=C1CCCC1,inactive,inactive,119,inactive,inactive,inactive,inactive,inactive,inactive,inactive,inactive,,,,,,,,
CC(=CC(=O)Nc1ccccc1C(=O)O)c1ccc2ccccc2c1,inactive,,,,18.7 µM (active),,,,inactive,inactive,inactive,7.43 µM (active),,,,,,,
CC(C(C)N1CC(=O)NC(=O)C1)N1CC(=O)NC(=O)C1 (configuration not stated),inactive,inactive,134,inactive,inactive,inactive,,inactive,inactive,inactive,inactive,inactive,0.469 µM (active),inactive,0.526 µM (active),,,,
Cc1cc(-c2nnc3n2CCCCC3)c(C)n1-c1ccccc1,inactive,,,inactive,inactive,inactive,,,inactive,inactive,,,23.5 µM (active),,inactive,,,,
N=c1ccn2c(n1)O[C@H]1[C@@H](O)[C@@H](CO)O[C@H]12,inactive,,,18.7 µM (active),18.7 µM (active),inactive,,inactive,inactive,0.469 µM (active),,,,5.9 µM (active),14.8 µM (active),0.332 µM (active),0.148 µM (active),,
CON=C(C(=O)N[C@@H]1C(=O)N2C(C(=O)O)=C(CSC(=O)c3ccco3)CS[C@H]12)c1csc(N)n1,inactive,inactive,134,,inactive,,,,inactive,inactive,inactive,,,inactive,,inactive,,,
NC(=O)c1cccc(-c2cccc(OC(=O)NC3CCCCC3)c2)c1,inactive,inactive,,inactive,inactive,inactive,inactive,inactive,inactive,inactive,inactive,inactive,,,inactive,inactive,,,
N#Cc1cc(NC(=O)Nc2nnc(-c3ccncc3)s2)ccc1-c1cn[nH]c1,16.6 µM (active),inactive,,,,,inactive,inactive,inactive,inactive,inactive,,,,,,,,
CC(O)(C#Cc1ccc2c(c1)N(c1nc(N)ncc1Cl)CC2)c1nccs1 (configuration not stated),,14.8 µM (active),,16.6 µM (active),5.26 µM (active),8.33 µM (active),,,,18.7 µM (active),,4.18 µM (active),20.9 µM (active),4.69 µM (active),4.18 µM (active),2.64 µM (active),,16.6 µM (active),
OCC(O)C(O)C(O)CO (configuration not stated),,inactive,,,,inactive,inactive,,inactive,,,inactive,,inactive,,inactive,,inactive,inactive
CNC(=O)Nc1ccc(-c2nc(N3CC4CCC(C3)O4)c3cnn(C4CCC5(CC4)OCCO5)c3n2)cc1,0.0037 µM (active),0.0118 µM (active),,0.0148 µM (active),,,0.0662 µM (active),,,,0.0074 µM (active),,,,,3.72 µM (active),0.0166 µM (active),,
C[C@@H](NCc1cc2ccccc2[nH]1)c1cccc2ccccc12,inactive,,132,inactive,inactive,,inactive,inactive,inactive,inactive,inactive,inactive,inactive,,,,,,
O=C1c2cccc(O)c2C(=O)c2c(O)cc(CO)cc21,5.9 µM (active),inactive,,inactive,,inactive,inactive,16.6 µM (active),inactive,inactive,inactive,,,inactive,,inactive,,,
O=C(C[C@@H]1CC=CCCC(=O)O[C@H](c2ccccc2)CNC1=O)NCc1ccc(Cl)cc1,inactive,inactive,,,13.2 µM (active),,5.9 µM (active),inactive,inactive,inactive,inactive,6.62 µM (active),,,inactive,,,,
C[C@@H]1C(=O)O[C@H]2CC34[C@H]5C[C@@H](C(C)(C)C)C36[C@H](OC(=O)[C@@H]6O)O[C@@]4(C(=O)O5)[C@]21O (some centres not stated),inactive,,,inactive,inactive,inactive,,inactive,inactive,inactive,inactive,inactive,,inactive,inactive,,,,
C[C@H](NC(=O)Cc1cc(F)cc(F)c1)C(=O)N[C@H](C(=O)OC(C)(C)C)c1ccccc1,inactive,inactive,105,inactive,,inactive,inactive,,,,inactive,inactive,,inactive,,,,,

Structure (SMILES),Potency [1],Potency [2],viability [3] [%],Potency [4],Potency [5],Potency [6],Potency [7],Potency [8],Potency [9],Potency [10],Potency [11],Potency [12],Potency [13],Potency [14],Potency [15],Potency [16],Potency [3],Potency [17],Potency [18]
COc1ccnc2[nH]cc(C(=O)C(=O)N3CCN(C(=O)c4ccccc4)C[C@@H]3C)c12,inactive,inactive,120,inactive,,inactive,inactive,inactive,,inactive,,inactive,,inactive,inactive,,,,
Cn1cnc2c(F)c(Nc3ccc(Br)cc3F)c(C(=O)NOCCO)cc21,inactive,inactive,115,inactive,,0.0743 µM (active),inactive,inactive,,inactive,inactive,0.0132 µM (active),inactive,,,,,,
Nc1ccn(C[C@@H](CO)OCP(=O)(O)O)c(=O)n1,inactive,,,inactive,inactive,,,inactive,,,inactive,inactive,,,,,,,
N[C@H]1CN(c2c(F)cc3c(=O)c(C(=O)O)cn(C4C[C@@H]4F)c3c2Cl)CC12CC2 (some centres not stated),,inactive,,,inactive,inactive,inactive,,,inactive,inactive,inactive,20.9 µM (active),inactive,,inactive,,inactive,
CC(C)[C@H](CO)Nc1nc(Nc2cccc(Cl)c2)c2ncn(C(C)C)c2n1,,23.5 µM (active),,18.7 µM (active),13.2 µM (active),18.7 µM (active),,26.4 µM (active),20.9 µM (active),11.8 µM (active),18.7 µM (active),5.26 µM (active),18.7 µM (active),6.62 µM (active),,6.62 µM (active),,inactive,18.7 µM (active)
COc1ccc(S(=O)(=O)Nc2cc(-c3c(O)ccc4ccccc34)c(O)c3ccccc23)cc1,,9.35 µM (active),,2.35 µM (active),9.35 µM (active),1.48 µM (active),5.26 µM (active),23.5 µM (active),11.8 µM (active),,3.72 µM (active),5.9 µM (active),,5.26 µM (active),16.6 µM (active),2.64 µM (active),20.9 µM (active),2.64 µM (active),10.5 µM (active)
O=C1NC(O)CCN1[C@@H]1O[C@H](CO)[C@H](O)[C@H]1O (some centres not stated),inactive,inactive,122,inactive,,inactive,,,inactive,,inactive,inactive,,11.8 µM (active),,,,,
NC(=O)c1ncn([C@@H]2O[C@H](CO)[C@@H](O)[C@@H]2O)c1N,inactive,inactive,,inactive,,inactive,inactive,inactive,inactive,,inactive,inactive,,,,,,,
CC1(C)O[C@@H]2C[C@H]3[C@@H]4CCC5=CC(=O)C=C[C@]5(C)[C@@H]4[C@@H](O)C[C@]3(C)[C@]2(C(=O)CO)O1,inactive,7.43 µM (active),142,inactive,18.7 µM (active),inactive,,0.0332 µM (active),inactive,0.0332 µM (active),inactive,inactive,0.118 µM (active),,,,,,
CC(Oc1ccc(O)cc1)(P(=O)(O)O)P(=O)(O)O,inactive,,108,,inactive,2.35 µM (active),,inactive,,inactive,,inactive,,inactive,,,,,
N#CC(=C(O)c1ccc(Cl)cc1Cl)c1nc2cc(Cl)ccc2c(=O)[nH]1,inactive,inactive,,inactive,16.6 µM (active),,,inactive,inactive,,inactive,,,inactive,inactive,inactive,,,
C[C@H]1C[C@H]2[C@@H]3CCC4=CC(=O)C=C[C@]4(C)[C@@H]3C(=O)C[C@]2(C)[C@@]1(O)C(=O)CO,inactive,inactive,,,6.62 µM (active),inactive,inactive,inactive,inactive,inactive,,inactive,inactive,inactive,,,,,
CC(=O)C1=C(O)C=C2Oc3c(C(C)=O)c(O)c(C)c(O)c3C2(C)C1=O (configuration not stated),inactive,,,,inactive,,inactive,inactive,inactive,,inactive,,0.0012 µM (active),inactive,inactive,,,,
N#Cc1ccc(COC[C@H]2O[C@@H](n3c(NCc4ccc(Cl)c(Cl)c4)nc4c(N)ncnc43)[C@@H](O)[C@@H]2O)cc1,5.9 µM (active),5.26 µM (active),,20.9 µM (active),,,5.26 µM (active),5.26 µM (active),,5.26 µM (active),5.9 µM (active),16.6 µM (active),3.72 µM (active),2.64 µM (active),1.32 µM (active),,2.96 µM (active),,
CN1CCCN(C(=O)c2cccc(-c3ccc(C=C4C(=O)Nc5ccc(Cl)cc54)o3)c2)CC1,,23.5 µM (active),,18.7 µM (active),18.7 µM (active),23.5 µM (active),9.35 µM (active),23.5 µM (active),23.5 µM (active),9.35 µM (active),10.5 µM (active),7.43 µM (active),9.35 µM (active),11.8 µM (active),0.935 µM (active),10.5 µM (active),14.8 µM (active),6.62 µM (active),
